# According to PubChem BioAssay AID720569 (National Center for Advancing Translational Sciences (NCATS), 2013):
# Some of the results follow. Inconclusive results are not listed. Active and inactive are the calls of the source. The call rests on the fitted dose curve; in most records, active means well fitted inhibition curve with a large enough effect; inconclusive means small, poorly fitted or top-dose-only effect; inactive means no such curve, though single readings can be large or run the other way.
# Tested on: pyruvate kinase (Trypanosoma brucei)
# Test: qHTS of Trypanosoma Brucei Inhibitors: Confirmatory Assay for Cherry-picked Compounds; further: nearly all actives have a fitted effect of over 70% in size
# Details: recombinant TbPYK, Kinase-Glo ATP luminescence
# Excerpt: Members of the Trypanosomatidae family of parasitic protozoans cause a spectrum of diseases throughout the tropical and subtropical world. Sleeping sickness, caused by two subspecies of Trypanosoma brucei, is endemic to areas of sub-Saharan Africa, while Chagas' disease, a manifestation of Trypanosoma cruzi infection, is prevalent throughout Central and South America. In addition, many species of Leishmania are responsible for a range of cutaneous and visceral diseases, causing ulcers, destructive lesions and kalaazar, a lethal infection of the viscera. These diseases cause severe public health and economic burdens on populations that are often already caught in a tragic cycle of poverty, poor nutrition and disease. Collectively, parasites of the trypanosomatid family infect 30 million people worldwide (~500 million live in endemic areas), and account for ~130K deaths annually. Existing treatments have developed little in the past 50 years, and suffer from toxicity, poor efficacy and resistance; the goal of this project is to develop lead drugs that will be suitable for entry into pre-clinical trials. […] Glycolysis in axenically cultured T. cruzi, representing the intracellular pathogenic stage, is also essential for these parasites. {Engel, 1987} This project aims to discover and optimize selective inhibitors of the glycolytic enzyme pyruvate kinase (PYK) from Trypanosoma brucei, the parasite that causes sleeping sickness. […] Trypanosomatid PYKs show significant differences from their human counterparts including only 47-50% sequence identity and different allosteric and activation properties.{Callens, 1992} To this end, a qHTS was done against the MLSMR to discover inhibitors. NIH Molecular Libraries Probe Production Network [MLPCN] NIH Chemical Genomics Center [NCGC] Grant: MH095452 PI Name: Malcolm Walkinshaw, University of Edinburgh
# Two uL of TbPYK/substrate buffer (columns 1-3, 5-48) are dispensed into Greiner white solid bottom 1536-well assay plates; column 4 receives only TEA buffer as 0x TbPYK controls. Compounds are then transferred via Kalypsys pin tool equipped with 1536-pin array (10 nL slotted pins, V&P Scientific, San Diego, CA). Following addition of compound, 2 uL of ADP (130 uM final concentration, all columns) is added to initiate the reaction. The plates are then incubated at room temperature for 45 minutes. Kinase-Glo Plus reagent is added (3 uL) and plates incubated for 10 minutes, before being transferred to a ViewLux high-throughput CCD imager (PerkinElmer) wherein single end-point measurements of luminescence are acquired using a clear filter. All reagents are diluted in an assay buffer consisting of 50 mM TEA (pH 7.2), 100 mM KCl, 10 mM MgCl2, 0.05% BSA and 0.01% Tween-20. […]
# Potency means the concentration at half of the fitted maximal effect.
row,Structure (SMILES),Potency
1,O=C1NC(=O)N(c2ccccc2)C(=O)/C1=C/c1ccc([N+](=O)[O-])s1,8.91 µM (active)
2,Cc1ccc2c(c1)=C/C(=C\c1c(O)[nH]c(=O)[nH]c1=O)C(=O)N=2,17.8 µM (active)
3,COc1ccc(N2C(=O)/C(=C/c3ccco3)C(=O)NC2=S)cc1,14.1 µM (active)
4,O=C(O)CCn1cc(C=C2C(=O)NC(=S)NC2=O)c(-c2cccc(Br)c2)n1,6.31 µM (active)
